{"source": "PubChem BioAssay", "note": "“And” between values parts separate entries of the source, which are not always exact repeats. Equal values may be shown once. Where a structure was tested more than once in an assay, its records may differ in their call. The source made the active and inactive calls.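 Rule for the calls: active = mean z-score across replicates of 1.96 or higher in either the MELAS or the Rieske mutant cell line; inactive = the rest.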", "data": [{"experiment": "survival rescue of mitochondrial mutant cells in low glucose, primary screen, MELAS cybrids, Rieske KO mouse fibroblasts, CellTiter-Glo (AID 1508586);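 note: test concentration not given here; z relative to plate mean and SD of compound and empty wells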", "conditions": "MELAS cybrid survival, CellTiter-Glo 48 h, stronger effect = higher value", "values": [{"smiles": "O=C(Cn1ccnc1[N+](=O)[O-])NCCO", "z-score": "-0.801 (inactive)"}, {"smiles": "Cc1[nH]c(C)c(Cl)c(=O)c1Cl", "z-score": "-1.24 (inactive)"}, {"smiles": "C[C@H]1COc2c(C3(N)CC3)c(F)cc3c(=O)c(C(=O)O)cn1c23", "z-score": "0.246 (inactive)"}, {"smiles": "CC(C)(O)c1ccccc1CC[C@@H](SCC1(CC(=O)O)CC1)c1cccc(/C=C/c2ccc3ccc(Cl)cc3n2)c1", "z-score": "0.313 (inactive) and -0.452 (inactive)"}, {"smiles": "CCN1CCN(c2cc3c(cc2F)c(=O)c(C(=O)O)cn3C2CC2)CC1", "z-score": "-0.903 (inactive) and 0.356 (inactive)"}, {"smiles": "CCN1CC(CCN2CCOCC2)C(c2ccccc2)(c2ccccc2)C1=O", "note": "(centres undefined)", "z-score": "-0.295 (inactive) and -0.762 (inactive)"}, {"smiles": "COC(=O)CCc1ccc(OCC(O)CNC(C)C)cc1", "note": "(centres undefined)", "z-score": "-0.164 (inactive) and -0.834 (inactive) and -0.539 (inactive)"}, {"smiles": "CC(=O)Nc1ccc(OCC(O)CNC(C)C)cc1", "note": "(centres undefined)", "z-score": "0.00127 (inactive) and -0.285 (inactive)"}, {"smiles": "Cc1ccc(C(=O)c2ccc(CC(=O)O)n2C)cc1", "z-score": "0.498 (inactive) and 0.311 (inactive)"}, {"smiles": "CN1CCN(c2c(F)cc3c(=O)c(C(=O)O)cn4c3c2SCC4)CC1", "z-score": "0.206 (inactive) and 0.665 (inactive)"}, {"smiles": "COc1cc(N)c(Cl)cc1C(=O)NC1CCN(Cc2ccccc2)CC1", "z-score": "0.473 (inactive)"}, {"smiles": "O=C(O)P(=O)(O)O", "z-score": "-0.331 (inactive)"}, {"smiles": "CCCCCCCCCCCCCCCCOP(=O)([O-])OCC[N+](C)(C)C", "z-score": "-0.744 (inactive)"}, {"smiles": "CN(C)CCCSc1ccccc1NC(=O)/C=C/c1ccccc1", "z-score": "0.109 (inactive)"}, {"smiles": "CC(C)(C(=O)c1cccnc1)c1cccnc1", "z-score": "0.55 (inactive)"}, {"smiles": "NC(=NCCCCCCN=C(N)/N=C(\\N)Nc1ccc(Cl)cc1)/N=C(\\N)Nc1ccc(Cl)cc1", "z-score": "-4.55 (inactive)"}, {"smiles": "CC1(C)S[C@@H]2[C@H](NC(=O)[C@H](N)c3ccccc3)C(=O)N2[C@H]1C(=O)O", "z-score": "0.56 (inactive) and 0.538 (inactive)"}, {"smiles": "CC1CCc2cc(F)cc3c(=O)c(C(=O)O)cn1c23", "note": "(centres undefined)", "z-score": "-0.14 (inactive) and 1.18 (inactive)"}, {"smiles": "CC1(C)O[C@@H]2C[C@H]3[C@@H]4CCC5=CC(=O)CC[C@]5(C)[C@@]4(F)[C@@H](O)C[C@]3(C)[C@]2(C(=O)CCl)O1", "z-score": "0.0233 (inactive)"}, {"smiles": "CCN(CC)C(=O)N1CCN(C)CC1", "z-score": "0.833 (inactive) and 0.0717 (inactive)"}, {"smiles": "COc1ccc(C(=O)NCc2ccc(OCCN(C)C)cc2)cc1OC", "z-score": "0.424 (inactive) and 1.16 (inactive)"}, {"smiles": "CC(Oc1c(Cl)cccc1Cl)C1=NCCN1", "note": "(centres undefined)", "z-score": "-0.146 (inactive) and 0.131 (inactive)"}, {"smiles": "CN1CCCCC1CCN1c2ccccc2Sc2ccc(S(C)=O)cc21", "note": "(centres undefined)", "z-score": "0.0731 (inactive) and 0.00466 (inactive)"}, {"smiles": "CN1C(C)(C)CCCC1(C)C", "z-score": "-0.15 (inactive)"}, {"smiles": "CN(CCCN1c2ccccc2CCc2ccccc21)CC(=O)c1ccc(Cl)cc1", "z-score": "0.202 (inactive)"}, {"smiles": "CCOC(=O)C1=C(C)NC(C)=C(C(=O)OCC)C1c1ccccc1/C=C/C(=O)OC(C)(C)C", "z-score": "-0.103 (inactive) and 0.874 (inactive)"}, {"smiles": "CC(C(=O)O)c1ccc(C(=O)c2cccs2)cc1", "note": "(centres undefined)", "z-score": "0.0275 (inactive) and 0.475 (inactive)"}, {"smiles": "NC(N)=Nc1nc(CSCC/C(N)=N/S(N)(=O)=O)cs1", "z-score": "0.33 (inactive) and 1.06 (inactive)"}, {"smiles": "CC(=O)Nc1ccc(CC(=O)O)cc1", "z-score": "-0.406 (inactive)"}, {"smiles": "CC(=O)OC/C=C(C)/C=C/C=C(C)/C=C/C1=C(C)CCCC1(C)C", "z-score": "-0.677 (inactive)"}, {"smiles": "Cn1c(=O)c2c(ncn2CCO)n(C)c1=O", "z-score": "-0.0698 (inactive)"}, {"smiles": "CN(C)/N=N/c1nc[nH]c1C(N)=O", "z-score": "0.302 (inactive)"}, {"smiles": "C[C@@](Cc1ccc(O)c(O)c1)(NN)C(=O)O", "z-score": "-0.318 (inactive) and -0.0378 (inactive) and 0.282 (inactive)"}, {"smiles": "O=C1c2ccccc2C(=O)c2c1ccc(O)c2O", "z-score": "-0.0543 (inactive)"}, {"smiles": "CC(C)NCC(O)c1ccc2ccccc2c1", "note": "(centres undefined)", "z-score": "0.654 (inactive) and -0.419 (inactive)"}, {"smiles": "CCOC(=O)OC(C)OC1=C(C(=O)Nc2ccccn2)N(C)S(=O)(=O)c2ccccc21", "note": "(centres undefined)", "z-score": "-0.123 (inactive) and 0.743 (inactive) and 0.745 (inactive)"}, {"smiles": "COc1cc(C(=O)NCc2ccc(OCCN(C)C)cc2)cc(OC)c1OC", "z-score": "3.55 (active) and 0.307 (inactive)"}, {"smiles": "Nc1nc2c(ncn2CCC(CO)CO)c(=O)[nH]1", "z-score": "-0.249 (inactive) and -1.06 (inactive) and -0.78 (inactive)"}, {"smiles": "CC(C)(Oc1ccc(Cl)cc1)C(=O)O", "z-score": "-0.232 (inactive) and -0.856 (inactive)"}]}]}
